# Source: PubChem BioAssay (National Center for Advancing Translational Sciences (NCATS))
# Most compounds without a hit are left out; they make up all but 17% or so of the library.
# HT1080NT lethal: qHTS for induction of synthetic lethality in tumor cells producing 2HG: qHTS for the HT-1080-NT fibrosarcoma cell line; HT-1080-NT fibrosarcoma viability, CellTiter-Glo ATP luminescence, 48 h; Potency, µM (doses to about 46.1 µM), without a hit: top-dose activity, negative = less viability, most hits filed as cytotoxic; 360,000 tested, 1.6% active; AID 686970, 2013;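 note: NT is the 2HG producing partner of a matched IDH1 knockdown line; 0% = DMSO-treated cells and -100% = media-only wells without cells; nearly all actives have a fitted effect of over 55% in size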
#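 750 cells/well, RPMI + 5% FBS; 2 h settle, compound pin-transfer, 48 h at 37 degrees C. CellTiter-Glo 10 min RT, luminescence. Normalized to DMSO and media-only wells.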
# DT40 TDP1 CPT: qHTS for Inhibitors of human tyrosyl-DNA phosphodiesterase 1 (TDP1): qHTS in cells in presence of CPT; chicken DT40 Tdp1-/-;hTDP1 cells + 20 nM CPT, ATP luminescence, 48 h; Potency, µM (highest dose often 46.2 µM), inactives show top-dose activity change, negative = growth inhibition, hits mostly inhibitors; 420,000 tested, 12% active; AID 686979, 2013; note: % is set by controls: 0 for no effect and ±100 for the full control effect; nearly all actives have a fitted effect of over 55% in size
#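 Chicken DT40 Tdp1-/- cells stably complemented with human TDP1 were seeded at 400 cells/well in medium containing 20 nM camptothecin, exposed to pin-transferred compounds, and grown at 37 °C for at least 48 hr. Viability was read as ATP luminescence.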
# TGFb SMAD3 inh: qHTS for Inhibitors of TGF-b; HepG2 CAGA-GFP TGF-b/SMAD3 reporter, GFP fluorescence, 18 h; TGF-beta stimulated, 500 pg/mL final; Potency, µM (series often up to 46.1 µM), inactives show top-dose activity, negative = inhibition, most hits filed as inhibitors; 410,000 tested, 1.2% active; AID 588855, 2011; note: % is set by controls: 0 for no effect and ±100 for the full control effect; nearly all actives have a fitted effect of over 65% in size
#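 GFP signal (ex488/em500-530) from TGF-beta-stimulated HEPG2 CAGA-GFP cells, 500 pg/mL final, 18 h at 37 degrees C in DMEM plus 1% FBS, normalized to unstimulated and DMSO-stimulated controls.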
# HepG2 tox: qHTS for Inhibitors of TGF-b: Cytotox Counterscreen; AID 588856, 2011; 410,000 tested, 0.76% active; HepG2 CAGA-GFP viability, ATP luminescence, 18 h; Potency, µM (doses to about 46.1 µM), without a hit: top-dose activity change, negative = cytotoxicity, usual class: cytotoxic
#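 HepG2 CAGA-GFP cells (1000/well, DMEM with 1% FBS) received compound, then TGF-beta at 500 pg/mL final, and were incubated 18 hours at 37 degrees C. Viability was read by CellTiter-Glo luminescence. Media-only wells were set as complete cell-killing and DMSO as no toxicity.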
# HT1080 IDH1KD tx: qHTS for induction of synthetic lethality in tumor cells producing 2HG: qHTS for the HT-1080-IDH1KD cell line; HT-1080 IDH1 knockdown viability, ATP luminescence, 48 h; Potency, µM (highest dose often 46.1 µM), inactives show at the top dose activity, negative = toxicity, hits mostly cytotoxic; 360,000 tested, 2% active; AID 686971, 2013;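 note: 0% = DMSO wells and -100% = cell-free medium wells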
#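 % activity derives from luminescence (CellTiter-Glo), normalised to DMSO and no-cell wells. HT-1080-IDH1KD cells, 750/well, had 48 h compound exposure at 37 °C.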
# DT40 TDP1 no CPT: qHTS for Inhibitors of human tyrosyl-DNA phosphodiesterase 1 (TDP1): qHTS in cells in absence of CPT; DT40 Tdp1-/- hTDP1 cells, no CPT, ATP luminescence, 48 h; Potency, µM (doses to about 46.2 µM), without a hit: at the top dose activity change, negative = growth inhibition, actives largely listed as inhibitors; 420,000 tested, 15% active; note: % is set by controls: 0 for no effect and ±100 for the full control effect; nearly all actives have a fitted effect of over 55% in size
#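 DT40 Tdp1-/-;hTDP1 cells, no CPT (DMSO vehicle only), 400 cells/well; compounds pin-transferred; ≥48 hr, 37 °C; CellTiter-Glo 30 min RT dark, luminescence read.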
# Active calls of the source: *; u = inconclusive; x = no result shown; [ ] = another dose, or the depositor's remark. Calls come from the whole dose curve; as a rule, active = well fitted curve in the direction sought with a large enough effect; inconclusive = small, poorly fitted or top-dose-only effect, or another doubt; inactive = no such curve, though single readings can be large; an effect the other way counts as inactive or inconclusive. Potency is the fitted concentration of half-maximal effect.
SMILES,HT1080NT lethal,DT40 TDP1 CPT,TGFb SMAD3 inh,HepG2 tox,HT1080 IDH1KD tx,DT40 TDP1 no CPT
Cc1cccc(N(C(=O)c2ccco2)C(C(=O)NC2CCCC2)c2ccco2)c1C (configuration not stated),-2%,-5%,-1%,1%,-8%,-23%
CCn1c(-c2ccccc2F)nc2cc(NC(C)=O)cc(C(=O)N(C)Cc3ccccn3)c21,x,4%[9.04 µM],x,x,x,-3%
CC(C)(C)c1cc(NCc2ccccn2)n2ncc(-c3ccc(Cl)cc3)c2n1,16%,u,-13%,-12%,2%,16µM*
CCC1(c2ccc(F)cc2)NC(=O)N(CC(=O)Nc2cccnc2Cl)C1=O (configuration not stated),8%,-18%,4%,11%,12%,-18%
COc1ccc(CCN(C)C(=O)c2cc(S(=O)(=O)N3CCCCC3)ccc2Cl)cc1OC,-5%,u,-28%,-3%,-3%,23µM*
Cc1c(C(=O)NCc2ccc(Cl)c(Cl)c2)sc(=O)n1Cc1ccc(C(=O)N(C)C)cc1,-23%,15µM*,u,2%,-23%,10µM*
Cc1cccc(C)c1NC(=O)C(C1CC1)n1c(-c2ccc(C(F)(F)F)cc2)nc2ccccc21 (configuration not stated),-22%,u,x,x,-13%,18µM*
O=C(NCc1ccccc1CN1CCCC1)c1ccc(S(=O)(=O)Nc2ccccc2)cc1,-16%,21µM*,-14%,-31%,u,13µM*
CCOC(=O)c1cc(-c2ccccc2)n(CC(=O)NC(C)c2ccccc2)c1C (configuration not stated),x,18µM*,0%,-19%,x,9.2µM*
O=C(Nc1ccc(F)cc1)Nc1cccnc1,0%,u,23%,0%,12%,-3%
O=C(NC1=NCCS1)c1ccc(Cl)c(S(=O)(=O)N2CCc3ccccc32)c1,10%,u,u,0%,1%,u
COc1ccc(CNC(=O)Cc2cccs2)cc1,3%,0%,2%,-1%,-1%,7%
Cc1noc(Cn2c(=O)c3ccccc3n(CC(=O)Nc3cc(Cl)ccc3C)c2=O)n1,x,-15%,-19%,-18%,x,-10%
Cc1cc(C)nc(N/N=C/c2cccc(Cl)c2)n1,-1%,-20%,-6%,7%,-1%,-22%
CN(C)C(=S)Nc1cccc(C(F)(F)F)c1,-2%,26µM*,0%,75%,-4%,u
COc1ccc(C(=O)Nc2ccc(CN3CCOCC3)cc2)cc1Br,-5%,-2%,-27%,-40%,-15%,-3%
CCOC(=O)c1cc(-c2ccccc2)n(CC(=O)Nc2ccc(OCC)cc2)c1C,4%,u,-4%,-1%,10%,u
CCn1cc(/C=C(\NC(=O)c2ccccc2F)C(=O)N2CCN(C)CC2)c2ccccc21,2%,u,-1%,3%,4%,-29%
COc1ccccc1CNc1nc(NCc2ccc(C(C)C)cc2)c2sccc2n1,21µM*,9.2µM*,u,-101%,18µM*,2.9µM*
Cc1ccc(S(=O)(=O)c2c(N)n(Cc3ccco3)c3nc4ccccc4nc23)cc1,u,u,-8%,-14%,u,18µM*
O=C(NCc1cccnc1)c1cnn(-c2nccc(-c3cccs3)n2)c1C1CC1,x,-1%[9.04 µM],x,x,x,u
CCOC(=O)N1CCN(C(=O)c2ccc(NS(=O)(=O)c3ccc(C)cc3)cc2)CC1,-6%,18µM*,-4%,5%,-1%,13µM*
Cc1ccc(CNC(=O)c2ccc(N3CCC4(CC3)CC(c3cccc(Br)c3)=NO4)c(N)c2)cc1,-6%,6.5µM*,-16%,-18%,0%,5.8µM*
O=[N+]([O-])c1cc(S(=O)(=O)N2CCCC2)ccc1NCCCN1CCOCC1,-4%,6%,-4%,-6%,1%,-23%
COc1ccc(NC(=O)Nc2c[nH]c(=O)[nH]c2=O)cc1,4%,3%,21%,4%,13%,5%
SMILES,HT1080NT lethal,DT40 TDP1 CPT,TGFb SMAD3 inh,HepG2 tox,HT1080 IDH1KD tx,DT40 TDP1 no CPT
COc1cccc(CNC(=O)c2ccc3c(c2)nc2n3CCCCC2)c1OC,x,-8%,x,-10%,x,u
CCc1cccc(OCC(=O)Nc2ccc(S(=O)(=O)Nc3ncccn3)cc2)c1,x,-1%,0%,0%,x,3%
COC(=O)C1CCN(Cc2ccc3c(c2)CN(C(=O)c2cc(C)nc(C)n2)CCO3)CC1,x,8%[9.04 µM],x,x,x,-9%
COc1ccc(CCNC(=O)Nc2ccc([N+](=O)[O-])cc2)cc1OC,-18%,u,12%,6%,-6%,u
COc1ccc(CCNC(=O)C/C(C)=N/NC(=O)C23CC4CC(CC(C4)C2)C3)cc1OC,-30%,u,0%,2%,u,7.3µM*
CCCCN1CCc2c1nc1ccc(Br)cc1c2N,u,u,u,16µM*,u,23µM*
Cc1cccc(N2C(=O)C=CC2=O)c1,3%,2.6µM*,-11%,-8%,7%,4.6µM*
CCCCNc1cc(NC(C)=O)cc2cc(OC)c(OC)cc12,-21%,18µM*,10µM*,-31%,-21%,u
Cc1ccc(S(=O)(=O)N2CCCc3ccccc32)cc1C,21%,12µM*,-13%,3%,3%,9.2µM*
CSCC[C@H](NC(=O)OC(C)(C)C)C(=O)N/N=C/c1cccc2cccnc12,-11%,26µM*,-6%,-53%,u,21µM*
Cc1cc(C)cc(N2C(=O)CC(c3ccccc3)CC2=O)c1,6%,-2%,0%,17%,1%,7%
COc1ccc(NC(=O)NC2COc3ccccc3C2)c(OC)c1 (configuration not stated),x,-11%,-35%,-7%,x,-5%
CCOC(=O)Cn1c(=N)n(Cc2ccccc2)c2ccccc21,1%,-6%,17%,-3%,-2%,-25%
O=C1NC(=S)S/C1=C\c1cc(Cl)ccc1Cl,u,21µM*,u,-19%,-22%,u
